Data: PubChem BioAssay (NCATS)
Records with an inconclusive call do not appear. A number with no mark means an inactive call. The list shows a part of the results. The source made the active and inactive calls. Unless noted, calls follow the shape of the dose curve; as a rule, active = well fitted curve in the direction sought with a large enough effect; inconclusive = small, poorly fitted or top-dose-only effect, or another doubt; inactive = no such curve, though single readings can be large; an effect the other way counts as inactive or inconclusive.

Biological target: Thyroid hormone receptor beta (Homo sapiens) (UniProt P10828)
Assay: qHTS assay for small molecule agonists of thyroid hormone receptor beta signaling (AID 588545; calls by dose curve;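 also: 0% = DMSO only and 100% = 10 nM T3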)
Details: TR-UAS-bla GripTite HEK 293, beta-lactamase ratio, agonist mode, 18 h; series mostly up to 76.7 µM; activation: at the top concentration
Procedure, shortened: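 Beta-lactamase reporter activity under TR response element control is measured in HEK 293 cells after 18 hrs compound exposure. Signal is ratiometric CCF4 fluorescence, 460/530 nm.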

Thyroid hormone receptor beta (Homo sapiens), sequence (P10828 whole entry, looked up): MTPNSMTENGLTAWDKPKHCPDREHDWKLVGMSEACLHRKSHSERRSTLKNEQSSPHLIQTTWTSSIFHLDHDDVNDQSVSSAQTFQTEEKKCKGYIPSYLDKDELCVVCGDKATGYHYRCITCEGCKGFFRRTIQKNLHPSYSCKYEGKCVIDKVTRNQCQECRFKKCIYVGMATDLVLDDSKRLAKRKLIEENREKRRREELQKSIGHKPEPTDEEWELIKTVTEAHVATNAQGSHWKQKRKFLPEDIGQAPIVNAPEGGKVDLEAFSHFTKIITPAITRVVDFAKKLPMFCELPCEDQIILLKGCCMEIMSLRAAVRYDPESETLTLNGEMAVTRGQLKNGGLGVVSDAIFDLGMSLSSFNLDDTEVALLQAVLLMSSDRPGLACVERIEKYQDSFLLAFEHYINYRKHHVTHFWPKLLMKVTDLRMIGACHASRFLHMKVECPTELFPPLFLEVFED

Compound	activation
CCOCn1c(-c2ccc(Cl)cc2)c(C#N)c(Br)c1C(F)(F)F	2.18%
CON=C(C(=O)OC)c1ccccc1CO/N=C(\C)c1cccc(C(F)(F)F)c1	-9.16%

Biological target: Vitamin D3 receptor (Homo sapiens) (UniProt P11473)
Assay: qHTS for Inhibitors of the vitamin D receptor (VDR): Hit Validation in Primary Screen (AID 602199); also: potency is read from the fitted curve at half-maximal effect
Details: VDR-coactivator inhibition assay, qHTS confirmation
Excerpt: (§1) The vitamin D receptor (VDR) is a ligand-activated transcription factor and is partially responsible for the regulation of the endocrine system. This includes the transcriptional regulation of genes involved in the production of the parathyroid hormone (PTH) and the regulation of the blood calcium level. High levels of PHT can cause hypercalcemia in the case of primary and tertiary hyperparathyroidism. The VDR-mediated gene regulation, activated by its ligand 1,25-dihydroxyvitamin D3 (1,25-(OH)2D3), is governed by the recruitment of coactivators. Our hypothesis is that small molecules, with the ability to inhibit the interaction between VDR and certain coactivators, are able to selectively modulate VDR-mediated transcription. Our long term objective is the application these VDR-coactivator inhibitors to study the role of VDR-coactivator binding for specific VDR regulated genes. Ultimately, these molecules can be developed into new treatments for hypercalcemic hyperparathyroidism. No small molecule or non-peptide inhibitors are known for the VDR-coactivator interaction.
In a collaboration between the University of Wisconsin, Milwaukee and the NIH Chemical Genomics Center (NCGC) a HTS-compatible enzymatic assay was developed. The assay uses fluorescence polarization as its read-out to measure the inhibition between VDR and coregulator peptide SRC2-3 exerted by small molecules. This assay was used to screen the NIH Molecular Libraries Small Molecule Repository (MLSMR).
NIH Chemical Genomics Center [NCGC]
NIH Molecular Libraries Probe Centers Network [MLPCN]
Assay Submitter (PI): Alexander Arnold, University of Wilwaukee
Four microliter of either 800nM VDR, 5uM LG19078, and […]nM SRC2-3 Alexa 647 (all final concentrations) in columns 1, 2, and 5 to 48 or […]nM SRC2-3 Alexa 647 in columns 3 and 4 are dispensed into black medium-binding solid bottom Greiner plates. Both solutions are kept at 4 deg C and protected from light and dispensed using a Kalypsys dispenser. […] It is then read on the Envision for a fluorescent polarization read-out (Ex 620 nm/Em 688 nm)

Vitamin D3 receptor (Homo sapiens), sequence (P11473 whole entry, looked up): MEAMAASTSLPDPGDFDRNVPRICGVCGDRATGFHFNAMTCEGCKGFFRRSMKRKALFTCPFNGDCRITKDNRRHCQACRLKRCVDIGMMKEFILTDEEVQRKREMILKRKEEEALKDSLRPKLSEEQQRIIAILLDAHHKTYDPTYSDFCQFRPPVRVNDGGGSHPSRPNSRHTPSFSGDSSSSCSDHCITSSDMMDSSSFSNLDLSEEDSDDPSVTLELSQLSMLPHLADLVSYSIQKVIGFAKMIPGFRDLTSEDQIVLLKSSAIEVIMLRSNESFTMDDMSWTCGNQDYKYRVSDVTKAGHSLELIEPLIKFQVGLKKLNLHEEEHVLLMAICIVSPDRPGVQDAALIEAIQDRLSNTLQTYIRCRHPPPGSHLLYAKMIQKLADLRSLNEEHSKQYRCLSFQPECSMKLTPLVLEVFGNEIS

Compound	Potency
Cc1ccnc(-n2c(C)cc(/C=C3\C(=O)NC(=S)N(C)C3=O)c2C)c1	29.9 µM (active)
O=C1NC(=O)N(c2ccccc2)C(=O)/C1=C/c1ccc([N+](=O)[O-])s1	26.7 µM (active)
O=C(O)CCn1cc(C=C2C(=O)NC(=S)NC2=O)c(-c2cccc(Br)c2)n1	6.7 µM (active)

Biological target: Vitamin D3 receptor (Homo sapiens) (UniProt P11473)
Assay: qHTS for Inhibitors of the vitamin D receptor (VDR): Hit Validation using a Beta-Lactamase Assay (AID 602202); also: % is scaled to controls: 0 for no effect and ±100 for the full control effect
Details: VDR beta-lactamase reporter cells, FRET ratio; series mostly up to 46.1 µM; activity change, negative = inhibition: at the top concentration
Excerpt: as §1
In a collaboration between the University of Wisconsin, Milwaukee and the NIH Chemical Genomics Center (NCGC) a HTS-compatible enzymatic assay was developed. The assay uses fluorescence polarization as its read-out to measure the inhibition between VDR and coregulator peptide SRC2-3 exerted by small molecules. This assay was used to screen the NIH Molecular Libraries Small Molecule Repository (MLSMR). The cell-based VDR transcription assay was carried out with commercially available stably transfected HEK293 cells. […] Successful activation is detected by a decrease in time-resolved fluorescence resonance energy transfer (TR-FRET) caused by enzymatic cleavage of fluorescent betalactam substrate added after 24h incubation. The cleaved substrate concentration was quantified by measuring the fluorescence emission at 447 nm. […]

Compound	activity change, negative = inhibition
Cc1ccnc(-n2c(C)cc(/C=C3\C(=O)NC(=S)N(C)C3=O)c2C)c1	26.5%
O=C1NC(=O)N(c2ccccc2)C(=O)/C1=C/c1ccc([N+](=O)[O-])s1	11.1%
O=C(O)CCn1cc(C=C2C(=O)NC(=S)NC2=O)c(-c2cccc(Br)c2)n1	-2.37%

Biological target: Luciferin 4-monooxygenase (Photinus pyralis) (UniProt P08659)
Assay: Biochemical firefly luciferase enzyme assay for NPC (AID 624030);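 also: purified P. pyralis luciferase at 10 nM with luciferin and ATP substrate; 0% = DMSO and -100% = full luciferase inhibition by PTC124 control; nearly all actives have a fitted effect of over 70% in size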
Details: purified P. pyralis luciferase, luminescence, 5 min; series mostly up to 58.6 µM; activity change, negative = inhibition: at the top concentration
Procedure, shortened: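 Direct inhibition of firefly luciferase enzyme (10 nM final, 50 mM Tris Acetate) assessed by luminescence within 5 minutes. Percent activity scaled between DMSO and PTC124 positive control, with concentration-effect curves classified by fit quality and response.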

Luciferin 4-monooxygenase (Photinus pyralis), sequence (P08659 whole entry, looked up): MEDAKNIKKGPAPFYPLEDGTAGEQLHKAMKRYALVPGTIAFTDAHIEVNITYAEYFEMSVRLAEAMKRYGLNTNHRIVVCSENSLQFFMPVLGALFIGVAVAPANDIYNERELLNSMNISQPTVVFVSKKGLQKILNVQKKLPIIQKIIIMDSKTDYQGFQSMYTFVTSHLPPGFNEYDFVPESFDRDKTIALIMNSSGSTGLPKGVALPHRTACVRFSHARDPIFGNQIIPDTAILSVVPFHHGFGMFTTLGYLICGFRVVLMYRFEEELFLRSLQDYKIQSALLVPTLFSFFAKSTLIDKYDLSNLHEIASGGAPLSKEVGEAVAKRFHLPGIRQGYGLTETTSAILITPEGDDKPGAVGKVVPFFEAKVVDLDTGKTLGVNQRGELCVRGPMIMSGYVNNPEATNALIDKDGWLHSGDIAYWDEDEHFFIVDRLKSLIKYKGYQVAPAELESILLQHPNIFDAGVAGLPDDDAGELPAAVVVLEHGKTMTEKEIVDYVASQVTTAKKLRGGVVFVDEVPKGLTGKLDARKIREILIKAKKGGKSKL

Compound	activity change, negative = inhibition
CC1[C@H]2Cc3ccc(O)cc3[C@]1(C)CCN2C (stereo not given in full)	-0.801% [at 215 µM]
CC1(O)CCC2C3CCC4=CC(=O)CCC4(C)C3(F)C(O)CC21C (stereo not given)	0.526%
C#C[C@]1(OC(=O)CCCCCC)CC[C@H]2C3CCC4=CC(=O)CC[C@@H]4[C@H]3CC[C@@]21C (stereo not given in full)	-3.44%
CC(C)=CCN1CC[C@@]2(C)c3cc(O)ccc3C[C@@H]1C2C (stereo not given in full)	-2.43% [at 123 µM]
CCC1CC2CC3c4[nH]c5ccc(OC)cc5c4CCN(C2)C13 (stereo not given)	3.73% [at 123 µM]
O=C1[O][Sb-]23[O]C(=O)C([O]2)C2[O][Sb-]4([O]C(=O)C([O]4)C1[O]3)[O]C2=O	-5.84%
CC(=O)Oc1ccc2c3c1OC1C(OC(C)=O)C=CC4[C@@H](C2)N(C)CC[C@]314 (stereo not given in full)	0.983% [at 123 µM]
CC(=O)[C@@]1(O)CC[C@@H]2[C@@H]3CCC4=CC(=O)CC[C@]4(C)[C@]3(F)[C@@H](O)C[C@@]21C	-3.27%
CC(N)C(=O)c1ccccc1 (stereo not given)	-14.4% [at 123 µM]
CCNC(C)Cc1ccc2c(c1)OCO2 (stereo not given)	2.81% [at 123 µM]
CC(C)=CCN1CC[C@@]2(C)c3cc(O)ccc3C[C@H]1[C@@H]2C	0.692% [at 123 µM]
CCC(=O)OC1[C@@H](N2CCCCC2)C[C@H]2[C@@H]3CC[C@H]4C[C@H](OC(C)=O)[C@@H](N5CCCCC5)C[C@]4(C)[C@H]3CC[C@]12C (stereo not given in full)	3.93%
C[N+]1(CCF)[C@@H]2CC[C@@H]1CC(OC(=O)C(O)(c1ccccc1)c1ccccc1)C2 (stereo not given in full)	3%

System: not listed separately
Assay: qHTS assay for small molecule activators of the p53 signaling pathway (AID 651743; active = well fitted activation curve with a large enough effect in the signal ratio, not every such curve was filed as active; the % refers to the signal ratio; also: potency is read from the fitted curve at half-maximal effect; as to activation: % of control where 0% means no effect)
Details: HCT-116 p53RE-bla, beta-lactamase FRET ratio, 16 h; activation: hits give high values
Procedure, shortened: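 Read-out is fluorescence intensity from the LiveBLAzer B/G FRET substrate, added for 2 hours at room temperature after HCT-116 p53RE-bla cells had been incubated with compounds for 16 hours at 37 C.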

Compound	activation	Potency
CC(C)NC(=O)N1CC(=O)N(c2cc(Cl)cc(Cl)c2)C1=O	-1.23%	
CON=C(C(=O)OC)c1ccccc1CO/N=C(\C)c1cccc(C(F)(F)F)c1		5.01 µM (active)
ClC1=C(Cl)[C@]2(Cl)[C@H]3[C@H]([C@@H]4C=C[C@H]3C4)[C@]1(Cl)C2(Cl)Cl	-0.297%	

System: not listed separately
Assay: qHTS assay for environmental chemicals that activate the Aryl hydrocarbon Receptor (AhR) signaling pathway (AID 651777); also: nearly all actives have a fitted effect of over 15% in size; also: potency is read from the fitted curve at half-maximal effect; as to activation: % of control where 0% means no effect
Details: 1A2-DRE human hepatoma cells, luciferase, 24 h; activation: hits give high values
Procedure, shortened: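 Human hepatoma 1A2-DRE cells, stably carrying a dioxin response element and CYP1A2 promoter driving luciferase, were exposed to compounds for 24 hr at 37 C and 5% CO2. Luciferase signal was then read after 30 min One-Glo at room temperature.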

Compound	activation	Potency
CC(C)NC(=O)N1CC(=O)N(c2cc(Cl)cc(Cl)c2)C1=O	14.5%	
O=C(Nc1ccccc1)c1ccccc1O		44.7 µM (active)
CCOCn1c(-c2ccc(Cl)cc2)c(C#N)c(Br)c1C(F)(F)F	-4.34%	
C=CCCC		22.4 µM (active)
ClC1=C(Cl)[C@]2(Cl)[C@H]3[C@H]([C@@H]4C=C[C@H]3C4)[C@]1(Cl)C2(Cl)Cl	0.0639%	
N#CC(Br)(Br)C(N)=O	-0.328%	
